Measured values reported in PubChem BioAssay AID489025 (Southern Research Specialized Biocontainment Screening …, 2010).
Screen size: about 2,300 compounds; about 790 (34%) were called active. Some of the results follow. Entries with a potency or affinity are not part of this list. Unmarked numbers belong to inactive results. How the calls were made is not given here.

test: THP-1 cell cytotoxicity, dose response, cytotoxicity control for non-replicating M. tuberculosis project (AID 489025); details: THP-1 cell viability; series mostly up to 40 µM; viability: at the top concentration

SMILES | viability
Cc1ccc(/C=N/NC(=O)c2ccncc2)o1 | 97.5%
Cc1ccccc1-n1c(C)cc(/C=N/NC(=O)c2ccncc2)c1C | 92.3%
Cc1ccc(OCCCCn2ccnc2)c([N+](=O)[O-])c1 | 78.2%
Cc1cc(OCc2cc(C(=O)N(C)CCc3cnn(C)c3)no2)cc(C)c1Cl | 81.1%
c1ccc2cc(OCCCn3ccnc3)ccc2c1 | 78%
Cc1cc(OCCCn2ccnc2)ccc1C(C)C | 70.4%
c1ccc(-c2ccccc2OCCCCn2ccnc2)cc1 | 76.9%
COc1ccc(-c2noc(-c3cc4ccccc4oc3=O)n2)cc1 | 104%
CCCOc1ccc(N2CC(C(=O)Nc3ccccn3)CC2=O)cc1 (stereo not given) | 113%
O=S(=O)(Nc1nccs1)c1ccc(NCc2cc(Br)cc(Br)c2O)cc1 | 102%
COCC(=O)Nc1ccccc1NC(C)=O | 104%
S=C(Nc1ccc2c(c1)OCO2)Nc1ccc2c(c1)OCO2 | 90%
O=C1CC(Sc2ncccn2)C(=O)N1c1ccccc1C(F)(F)F (stereo not given) | 113%
CCOc1c(OC(C)=O)ccc(/C=C2\N=C(SCC)SC2=O)c1[N+](=O)[O-] | 121%
Cc1c(C(=O)N(C)C)sc2nc(-c3ccccn3)[nH]c(=O)c12 | 95.8%
CCCCOC(=O)c1ccc(NC(=O)C2CCCO2)cc1 (stereo not given) | 81%
COCCNC(=O)c1cc2cc(Cl)cc(Cl)c2oc1=O | 106%
COC(=O)c1cc2c(ccc3ccccc32)oc1=O | 77.5%
C=CCOc1ccc(CNCCO)cc1OCC | 115%
O=S(=O)(c1ccc(Cl)c2ccccc12)N1CCCC1 | 89.1%
CN(C(=O)COC(=O)c1ccc([N+](=O)[O-])cc1Cl)C1CCCCC1 | 113%
N#Cc1cc(N)ccc1-n1cccc1 | 92.9%
Cc1cc(C(=O)N/N=C/c2ccc(OC(=O)c3ccccc3Br)cc2)n[nH]1 | 109%
Cc1cc2ccccc2n1CCNC(=O)C(C)(C)C | 95.9%
CC(C)OC(=O)C(C)Oc1ccc(C(=O)NCCc2ccccc2)cc1 (stereo not given) | 89.1%

SMILES | viability
O=C(CC1CCCCC1)NCc1ccccc1 | 110%
CC1CCN(C(=O)COC(=O)c2cc3ccccc3cc2O)CC1 | 112%
CCNC(=O)COC(=O)c1ccc(-c2nc3ccccc3s2)s1 | 111%
CCSc1ncc(/C=N/Nc2ccc(Cl)cc2)n1C | 80.5%
Cc1ccc(NC(=O)COC(=O)C2=COCCO2)c([N+](=O)[O-])c1 | 114%
Cc1c(NC(=O)c2coc(=O)c(Br)c2)c(=O)n(-c2ccccc2)n1C | 117%
CCOC(=O)C(=O)NC12CC3CC(CC(C3)C1)C2 | 101%
C/C(=N\NC(=O)c1cccs1)c1ccc2c(c1)OCO2 | 88.5%
O=C(COC(=O)c1ccc(Br)o1)Nc1ncc([N+](=O)[O-])s1 | 95.2%
O=C(CCS(=O)(=O)Cc1ccccc1)Nc1ncc([N+](=O)[O-])s1 | 87.1%
O=C(NCCC1CCCC1)c1cccs1 | 93.2%
CCC(=O)c1ccc(OCC(=O)OCC(=O)N2CCc3ccccc3C2)cc1 | 114%
O=C(OCC(=O)N1CCc2ccccc21)c1ccc([N+](=O)[O-])cc1 | 123%
COC(=O)COc1ccc2cc(-c3ccc(OC)cc3)c(=O)oc2c1 | 127%
O=C(Nc1ccc([N+](=O)[O-])cc1)c1ccc(Cn2cc([N+](=O)[O-])cn2)cc1 | 73.7%
COc1ccc(NC(=O)c2ccc(-c3ccc([N+](=O)[O-])cc3)o2)cc1OC | 81.5%
Cc1cccc(NCCC(=O)c2ccc([N+](=O)[O-])cc2)c1C | 102%
Cc1cccc(NC(=O)c2n[nH]c([N+](=O)[O-])c2Br)c1C | 104%
O=C(NCc1ccc(F)cc1)c1ccc(Br)o1 | 123%
Cc1ccc(CCC(=O)Nc2ccc(C)c(C)c2)o1 | 118%
O=C(NCc1ccc(Cl)cc1)c1n[nH]c([N+](=O)[O-])c1Cl | 116%
CCC1CCc2sc(C(=O)NCC3CCCO3)cc2C1 (stereo not given) | 75.8%
CN1CCN(c2c(F)cc3c(=O)c(C(=O)O)cn4c3c2SCC4)CC1 | 100%
Cc1cc(C=C2C(=O)N(C)C(=S)N(C)C2=O)c(C)n1-c1cccnc1 | 77%
Cc1cccc(NC(=O)COC(=O)CCc2c[nH]c3ccccc23)c1C | 117%

SMILES | viability
CC(=O)c1ccc(-c2nnc(CCC(=O)N(C)Cc3cccc4cnccc34)o2)s1 | 89.4%
CN1C(=O)CC(Sc2ccccc2C(=O)O)C1=O (stereo not given) | 132%
O=C(COC(=O)c1ccc(Cl)s1)c1ccc[nH]1 | 101%
COC(=O)[C@H](CC(C)C)NC(=O)NCCC1=CCCCC1 | 120%
COc1ccccc1CCNC(=O)c1ccc(C)o1 | 87.9%
CCn1nnc(NC(=O)COc2ccc(C3CCCCC3)cc2)n1 | 82.2%
CC12CN3CC(C)(CN(C1)C3c1ccc([N+](=O)[O-])o1)C2 (stereo not given) | 109%
COc1ccccc1NC(=O)C(=O)/C=C(\O)c1ccccc1 | 82.8%
CCn1nnc(NC(=O)c2ccc(-c3ccc(Cl)cc3)o2)n1 | 98.2%
CC1CC(C)CN(C(=O)COC(=O)c2ccc([N+](=O)[O-])o2)C1 (stereo not given) | 93.8%
COc1ccc(OCCCC(=O)Nc2ccc(N3CCOCC3)cc2)cc1 | 116%
CCOC(=O)CCNC(=O)c1ccc2nc(C3CCCCC3)oc2c1 | 104%
Cc1[nH][nH]c(=O)c1C(c1ccc(-c2ccc(F)cc2)o1)c1c(C)[nH][nH]c1=O | 96.8%
CC(C)(C)OC(=O)NCCC(=O)Oc1ccc2ccc(=O)oc2c1 | 89.2%
Cc1noc(C)c1COc1ccc(C(=O)Nc2ccccn2)cc1 | 91.7%
O=C(Nc1ccccc1F)c1ccc(CSc2ccccc2)o1 | 89.5%
Cc1cc(C)c(C(=O)COC(=O)c2ccc([N+](=O)[O-])o2)cc1C | 115%
Cc1ccc(C)c(-c2nnc(NC(=O)COc3ccccc3)o2)c1 | 77.5%
COCCn1c(C)cc(C(=O)COC(=O)c2ccc([N+](=O)[O-])o2)c1C | 118%
Cc1ccc(C)c(-c2nnc(NC(=O)C3=COCCO3)o2)c1 | 83%
O=C1NN(c2ccccc2)C(=O)/C1=C/c1ccc(Sc2ccc(Cl)cc2)o1 | 79%
COc1ccc(-c2nnn(Cc3ccccc3)n2)cc1 | 103%
NC(=O)c1cccnc1Nc1cccc(F)c1 | 104%
COCCCC1CCN(Cc2nc(-c3ccccc3)no2)CC1 | 104%
CCCCNC(=O)COC(=O)c1cc(Br)ccc1Cl | 118%
